Source: PubChem BioAssay
Values joined by “and” are separate entries in the source; they are usually repeats but may differ in a detail not shown here. Equal values may be shown once. Some structures have more than one record in an assay (separate samples or runs), and their calls can disagree. Active and inactive are the calls of the source. No rule for the calls is given here.

Tested on: not listed separately
Assay: pro-inflammatory signaling induction in mouse macrophages – cell-based, murine, luminescence (AID 652131)
Settings: murine macrophage pro-inflammatory reporter, stronger effect = higher value
Also: test concentration not given here.

Row | SMILES | z-score
1 | CCn1c(-c2nonc2N)nc2c(C#CC(C)(C)O)nc(OC[C@@H](N)c3ccccc3)cc21 | -1.1 (inactive)
2 | COc1ccc(-c2cc3c(N)ncnc3o2)cc1 | 1.8 (inactive)
3 | COc1cc(/C=N/Nc2ncnc3[nH]ncc23)ccc1O | -0.354 (inactive)
4 | CN(C)c1cc2c(Nc3ccc4nc(Cc5ccccc5)[nH]c4c3)ncnc2cn1 | 0.922 (inactive)
5 | FC(F)(F)c1ccc(-c2nn3ncccc3c2-c2ccnc(Nc3ccc4c(c3)OCCO4)n2)cc1 | 0.358 (inactive)
6 | NS(=O)(=O)c1ccc(N=Nc2c(O)[nH]c3ccc(C(=O)NCCCn4ccnc4)cc23)cc1 | 0.038 (inactive)
7 | CN(c1ccc(NC(=O)Nc2ccc(OC(F)(F)F)cc2)cc1)c1ccnc(Nc2cccc(S(N)(=O)=O)c2)n1 | -1.34 (inactive)
8 | CCn1c(-c2nonc2N)nc2cnc(Oc3cccc(NC(=O)c4ccc(OCCN5CCOCC5)cc4)c3)cc21 | 1.15 (inactive)
9 | COc1cccc(-n2ncc3c(N/N=C/c4ccc(F)cc4)ncnc32)c1 | -0.343 (inactive)
10 | COc1cc2ncn(-c3cc(OCc4ccccc4S(C)(=O)=O)c(C#N)s3)c2cc1OC | 8.9 (active)
11 | COc1ccc(COc2ccc(Cc3cnc(N)nc3N)cc2OC)cc1 | 1.35 (inactive)
12 | CN(C)c1cc2c(Nc3ccc4c(cnn4Cc4ccccc4)c3)ncnc2cn1 | -0.608 (inactive)
13 | CN1CCC(n2cnc(-c3ccc(F)cc3)c2-c2ccnc(Nc3ccccc3)n2)CC1 | 0.813 (inactive)
14 | N#Cc1c(NC(=O)c2ccccc2F)sc2c1CCCC2 | 2.53 (inactive)
15 | CC(=O)Nc1cccc(C#Cc2cncnc2Nc2ccc(OCc3cccc(F)c3)c(Cl)c2)c1 | -0.803 (inactive)
16 | CCOc1ccc2c(-c3ccnc(Nc4cc(OC)cc(C(F)(F)F)c4)n3)cnn2n1 | 0.258 (inactive)
17 | Nc1nccc(-c2c(-c3ccc(F)cc3)ncn2C2CCNCC2)n1 | 15.2 (active) and 4.36 (inactive)

Row | SMILES | z-score
18 | NC(=O)c1ccc2c(-c3ccnc(NCCCO)n3)c(-c3ccc(F)cc3)nn2c1 | 0.119 (inactive)
19 | Fc1cccc(COc2ccc(Nc3ncnc4sc(-c5ccco5)cc34)cc2Cl)c1 | -0.392 (inactive)
20 | Fc1cccc(COc2ccc(Nc3ncnc4cc(-c5ccc[nH]5)sc34)cc2Cl)c1 | -0.371 (inactive)
21 | C#Cc1cccc(Nc2ncnc3ccc(OCCCCNCCS(C)(=O)=O)cc23)c1 | -0.695 (inactive)
22 | O=S1CCN(Cc2ccc(-c3ccc4ncnc(Nc5ccc(OCc6ccccc6)c(Cl)c5)c4c3)o2)CC1 | 1.11 (inactive)
23 | O=C1NC(=O)C(c2ccccc2Cl)=C1Nc1cccc(O)c1 | 0.132 (inactive)
24 | NC(=O)c1ccc(-c2nc(-c3ccc4c(c3)OCO4)c(-c3ccccn3)[nH]2)cc1 | 5.36 (inactive)
25 | CN(C)CCOc1ccc(-c2nc(-c3ccc4c(c3)CC/C4=N\O)c(-c3ccncc3)[nH]2)cc1 | 1.26 (inactive)
26 | FC(F)(F)c1cccc(Nc2nccc(-c3cnn4nc(-c5ccccc5)ccc34)n2)c1 | -0.793 (inactive)
27 | Nc1ncnc2occ(-c3ccc(NC(=O)Nc4cc(C(F)(F)F)ccc4F)cc3)c12 | 0.268 (inactive) and -0.714 (inactive)
28 | Cn1cc(/C=C2\C(=O)Nc3cccnc32)c2ccccc21 | 5.16 (inactive)
29 | Cc1ccc(O)cc1Nc1ccnc2cc(-c3ccccn3)ccc12 | 5.39 (inactive)
30 | Cn1c(-c2nonc2N)nc2cnccc21 | -0.113 (inactive)
31 | Fc1ccc(-c2nc3n(c2-c2ccncc2)CCS3)cc1 | 2.76 (inactive)
32 | COc1ccc(-c2oc3ncnc(N)c3c2-c2ccc(NC(=O)Nc3cc(C(F)(F)F)ccc3F)cc2)cc1 | -0.472 (inactive)
33 | NS(=O)(=O)c1ccc(N=Nc2c(O)[nH]c3ccc(Cl)cc23)cc1 | 0.24 (inactive)

Target: Cellular tumor antigen p53 (Homo sapiens) (UniProt P04637)
Sequence (P04637 whole entry, looked up): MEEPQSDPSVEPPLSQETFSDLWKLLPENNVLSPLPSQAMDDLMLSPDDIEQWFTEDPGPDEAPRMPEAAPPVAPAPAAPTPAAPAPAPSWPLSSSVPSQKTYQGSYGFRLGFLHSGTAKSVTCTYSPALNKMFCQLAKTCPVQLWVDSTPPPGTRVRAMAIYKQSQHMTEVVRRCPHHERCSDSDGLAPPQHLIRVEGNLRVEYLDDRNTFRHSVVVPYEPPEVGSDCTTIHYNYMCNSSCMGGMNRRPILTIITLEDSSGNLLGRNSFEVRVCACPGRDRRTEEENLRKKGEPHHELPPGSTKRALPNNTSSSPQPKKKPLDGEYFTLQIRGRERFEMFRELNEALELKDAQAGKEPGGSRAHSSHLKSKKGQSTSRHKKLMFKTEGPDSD
Assay: GFP-p53 level modulators in HPV16+ cells – imaging, known kinase inhibitor set, EGFP/DsRed ratio (AID 1053116);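 also: cells exposed to compounds for 24 h at 37 °C before reading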
Settings: GFP-p53 stability, stronger effect = higher value; EGFP object count: measured here: GFP-p53 positive objects count

Row | SMILES | EGFP/DsRed ratio | EGFP object count
34 | CCn1c(-c2nonc2N)nc2c(C#CC(C)(C)O)nc(OC[C@@H](N)c3ccccc3)cc21 | 0.658 (inactive) | 19.5
35 | COc1ccc(-c2cc3c(N)ncnc3o2)cc1 | 0.215 (inactive) | 6.5
36 | COc1cc(/C=N/Nc2ncnc3[nH]ncc23)ccc1O | 0.119 (inactive) | 2.5
37 | CN(C)c1cc2c(Nc3ccc4nc(Cc5ccccc5)[nH]c4c3)ncnc2cn1 | 0.0121 (inactive) | 3
38 | FC(F)(F)c1ccc(-c2nn3ncccc3c2-c2ccnc(Nc3ccc4c(c3)OCCO4)n2)cc1 | 0.479 (inactive) | 5
39 | NS(=O)(=O)c1ccc(N=Nc2c(O)[nH]c3ccc(C(=O)NCCCn4ccnc4)cc23)cc1 | 0.239 (inactive) | 6
40 | CN1C(=O)C(c2c[nH]c3ccccc23)=C(c2c[nH]c3ccccc23)C1=O | 0.0517 (inactive) | 3
41 | CN(c1ccc(NC(=O)Nc2ccc(OC(F)(F)F)cc2)cc1)c1ccnc(Nc2cccc(S(N)(=O)=O)c2)n1 | 0.0983 (inactive) | 7.5
42 | Cn1cc(C2=C(c3c4n(c5ccccc35)CCC(CN)C4)C(=O)NC2=O)c2ccccc21 (stereo unspecified) | 0.0193 (inactive) | 2
43 | CCn1c(-c2nonc2N)nc2cnc(Oc3cccc(NC(=O)c4ccc(OCCN5CCOCC5)cc4)c3)cc21 | 0.0358 (inactive) | 3
44 | COc1cccc(-n2ncc3c(N/N=C/c4ccc(F)cc4)ncnc32)c1 | 0.197 (inactive) | 9
45 | COc1cc2ncn(-c3cc(OCc4ccccc4S(C)(=O)=O)c(C#N)s3)c2cc1OC | 0.318 (inactive) | 7.5
46 | COc1ccc(COc2ccc(Cc3cnc(N)nc3N)cc2OC)cc1 | 0.0511 (inactive) | 4.5
47 | CN(C)c1cc2c(Nc3ccc4c(cnn4Cc4ccccc4)c3)ncnc2cn1 | 0.0403 (inactive) | 3.5
48 | CN1CCC(n2cnc(-c3ccc(F)cc3)c2-c2ccnc(Nc3ccccc3)n2)CC1 | 0.0706 (inactive) | 3
49 | N#Cc1c(NC(=O)c2ccccc2F)sc2c1CCCC2 | 0 (inactive) | 0
50 | CC(=O)Nc1cccc(C#Cc2cncnc2Nc2ccc(OCc3cccc(F)c3)c(Cl)c2)c1 | 0.169 (inactive) | 3.5
51 | CCOc1ccc2c(-c3ccnc(Nc4cc(OC)cc(C(F)(F)F)c4)n3)cnn2n1 | 0.102 (inactive) | 6
52 | Nc1nccc(-c2c(-c3ccc(F)cc3)ncn2C2CCNCC2)n1 | 0.0782 (inactive) and 0.0295 (inactive) | 12.5 and 3
53 | NC(=O)c1ccc2c(-c3ccnc(NCCCO)n3)c(-c3ccc(F)cc3)nn2c1 | 0.0827 (inactive) | 4

Row | SMILES | EGFP/DsRed ratio | EGFP object count
54 | Cn1cc(C2=C(c3cn(CCCSC(=N)N)c4ccccc34)C(=O)NC2=O)c2ccccc21 | 0.00598 (inactive) | 1
55 | O=C1NC(=O)C(c2c[nH]c3ccccc23)=C1c1c[nH]c2ccccc12 | 0.273 (inactive) | 22.5
56 | Fc1cccc(COc2ccc(Nc3ncnc4sc(-c5ccco5)cc34)cc2Cl)c1 | 0.122 (inactive) | 4.5
57 | Cn1c(=O)c(Oc2ccc(F)cc2F)cc2cnc(NC3CCOCC3)nc21 | 0.0482 (inactive) | 4
58 | Fc1cccc(COc2ccc(Nc3ncnc4cc(-c5ccc[nH]5)sc34)cc2Cl)c1 | 0.034 (inactive) | 3
59 | C#Cc1cccc(Nc2ncnc3ccc(OCCCCNCCS(C)(=O)=O)cc23)c1 | 0.148 (inactive) | 4
60 | Cn1cc(C2=C(c3cn(CCCN)c4ccccc34)C(=O)NC2=O)c2ccccc21 | 0.871 (inactive) | 39
61 | O=S1CCN(Cc2ccc(-c3ccc4ncnc(Nc5ccc(OCc6ccccc6)c(Cl)c5)c4c3)o2)CC1 | 0.0559 (inactive) | 5
62 | O=C1NC(=O)C(c2ccccc2Cl)=C1Nc1cccc(O)c1 | 0.0989 (inactive) | 5.5
63 | NC(=O)c1ccc(-c2nc(-c3ccc4c(c3)OCO4)c(-c3ccccn3)[nH]2)cc1 | 0.161 (inactive) | 5.5
64 | CN(C)CCOc1ccc(-c2nc(-c3ccc4c(c3)CC/C4=N\O)c(-c3ccncc3)[nH]2)cc1 | 0.212 (inactive) | 9
65 | FC(F)(F)c1cccc(Nc2nccc(-c3cnn4nc(-c5ccccc5)ccc34)n2)c1 | 0.154 (inactive) | 4.5
66 | Nc1ncnc2occ(-c3ccc(NC(=O)Nc4cc(C(F)(F)F)ccc4F)cc3)c12 | 0.017 (inactive) and 0.0224 (inactive) | 2 and 1
67 | Cn1cc(/C=C2\C(=O)Nc3cccnc32)c2ccccc21 | 0.0768 (inactive) | 4
68 | Cc1ccc(O)cc1Nc1ccnc2cc(-c3ccccn3)ccc12 | 0.137 (inactive) | 3.5
69 | Cn1c(-c2nonc2N)nc2cnccc21 | 0.0787 (inactive) | 4.5
70 | Fc1ccc(-c2nc3n(c2-c2ccncc2)CCS3)cc1 | 0.154 (inactive) | 4
71 | COc1ccc(-c2oc3ncnc(N)c3c2-c2ccc(NC(=O)Nc3cc(C(F)(F)F)ccc3F)cc2)cc1 | 0.0596 (inactive) | 6
72 | NS(=O)(=O)c1ccc(N=Nc2c(O)[nH]c3ccc(Cl)cc23)cc1 | 0.227 (inactive) | 6.5
